VACV E9 pol inh: blocks vaccinia virus processive DNA synthesis. actives 0.94% (n = 46,000). in vitro processive DNA synthesis, absorbance read-out; stronger effect = lower value. normalized absorbance, % (test concentration not listed); in the data active = normalized absorbance mostly below about 85%, no sharp cut-off; inactive = mostly above about 86%
* hit, by the source's call. Shown is part of a subset that was picked to be rich in hits.

SMILES	VACV E9 pol inh
CC(CN1CCNCC1)(NS(=O)(=O)c1ccccc1)c1ccccc1 (centres undefined)	96
COc1ccccc1C1CCN(C(=O)CSCc2cccc3ccccc23)CC1	103
O=C(O)c1cc2ccc3cccc4ccc(c1)c2c34	77*
COCCc1nnc(CCOC)n1N	89
O=C(O)Cn1c2ccc(Cl)cc2c2nc3ccccc3nc21	53*
COc1ccc(C2=NS(=O)(=O)N(C)C(C(=O)N3CCC(C(N)=O)CC3)=C2)cc1	70*
Cc1nnsc1C(=O)N1CCN(C2c3ccccc3-c3ccccc32)CC1	111
O=C1NC(=S)S/C1=C\c1ccccc1C(F)(F)F	73
N#C/C(=C/Nc1cccc(C(F)(F)F)c1)c1nc(-c2ccc3c(c2)OCO3)cs1	99
COc1ccc(NC(=O)CSc2nccn2-c2ccc(F)cc2)c(OC)c1	100
O=C(/C=C/c1ccc(-c2cccs2)s1)N1CCSCC1	95
Cn1nc(C(=O)NCCN2CCC(Cc3ccccc3)CC2)c2c1-c1ccccc1OC2	95
S=C(N=S(c1ccccc1)c1ccccc1)Nc1ccccc1	99
CC(=O)Nc1ccc(N=Cc2ccc(C)cc2)cc1	100
O=C(CC1N=C2c3ccccc3N=C(SCC(=O)c3ccccc3)N2C1=O)NCCc1ccccc1 (centres undefined)	100
CCOC(=O)c1cnc2ccccc2c1NCCO	95
CC(C(=O)O)N1C(=O)/C(=C/c2ccccc2Cl)SC1=S (centres undefined)	90
O=C(CCn1c(=O)oc2cc(Cl)ccc21)n1c(=O)oc2cc(Cl)ccc21	100
CCSC1=C(C#N)C(=O)NC(CO)S1 (centres undefined)	96
CCOC(=O)c1ccc(C[N+]2(C)CCOCC2)o1	100
CCC1=NN(C(=O)c2ccccc2F)C(O)(c2ccccc2)C1 (centres undefined)	100
O=C1c2cccc3cccc(c23)C(=O)N1c1ccc(O)cc1	96
O=C1c2cccc3cccc(c23)C(=O)N1NCCO	80*
Cc1ccccc1NC1=NC(C)(C)CS1	106
c1ccc(-c2nc(NCc3cccnc3)c3ccccc3n2)cc1	102
SMILES	VACV E9 pol inh
Cc1cccc(N2COc3ccc4ccccc4c3C2)c1	100
CC(Oc1ccc(-c2ccccc2)c(F)c1)c1ccnc(N)n1 (centres undefined)	96
O=C(NCCCN1CCN(C2CCCCC2)CC1)C1CCCN(S(=O)(=O)N2CCCCC2)C1 (centres undefined)	100
O=C(O)CN1C(=O)c2cccc3cccc(c23)C1=O	100
Cc1nc2ccccc2c2oc(C(=O)NCCN3CCN(C)CC3)cc12	62*
CCCc1nnc2n1N=C(c1ccc(Cl)cc1)CS2	100
CCC(=O)Nc1nc2cc3nc(NC(=O)CC)sc3cc2s1	98
N#Cc1ccccc1Cn1c(=O)n(-c2ccc(CC(=O)Nc3ccccc3)cc2)c(=O)c2sccc21	74
CNN1C(=O)c2cccc3cccc(c23)C1=O	64*
C=C1C2(C(=O)Nc3ccc(Br)cn3)CCC(C2)C1(C)C (centres undefined)	106
CCOc1ccc2nc(Nc3nc(O)cc(=O)[nH]3)nc(C)c2c1	100
Cc1ccccc1NC1=NCCS1	108
CC1CCc2nc(NN)nc(C(F)(F)F)c2C1 (centres undefined)	100
CCOC(=O)c1c(-c2ccc(C)cc2)csc1NC(=O)c1ccco1	102
O=S(=O)(c1ccc(-c2nc3ccccc3s2)cc1)N1CCOCC1	108
OC(COCc1ccccc1)Cn1c2ccccc2c2ccccc21 (centres undefined)	94
O=C(O)CN1C(=O)/C(=C/c2ccccc2)SC1=S	90
CCC(C(=O)O)n1nc(C)c2sc3ccccc3c2c1=O (centres undefined)	102
N#C/C=C(\N)c1ccc(Oc2ccc(Cl)c(F)c2)cc1	101
COc1ccc(C(=O)Nc2nnc(-c3ccccc3C)s2)cc1OC	102
N#C/C(=C\c1[nH]c2ccccc2c1O)C(=N)N1CCOCC1	99
C[n+]1c(/C=C/Nc2ccccc2)sc2ccccc21	75*
CCC(C)C(NC(=O)c1ccccc1)c1nc2ccccc2[nH]1 (centres undefined)	103
O=C(O)c1cc(C=Nc2ccc(S(=O)(=O)NC3NC=CS3)cc2)c2c(c1)COCO2 (centres undefined)	52*
CN(C)Cc1c[nH]c2ccccc12	98
SMILES	VACV E9 pol inh
O=C(c1cc(Sc2ccc(Cl)cc2)nc2ccccc12)N1CCC2(CC1)OCCO2	107
O=C(CCN1CCCC1)c1ccc(-c2ccccc2)cc1	88
COc1cccc(C2C(C#N)=C(N)Oc3[nH]c(=O)[nH]c(=O)c32)c1 (centres undefined)	83
COc1ccc(NC(=O)c2cccn(OCc3ccc(F)cc3)c2=O)cc1	98
N#Cc1ccc(CSc2nc(-c3cccs3)c3c(c2C(=O)O)CCCC3)cc1	100
COc1ccc(-c2ccnc(SCC(=O)c3ccc(Cl)cc3)n2)cc1	99
COc1ccc2cc(C=NCc3ccc(C)cc3)c(N3CCCCC3)nc2c1	100
CC1(C)NC(=O)N(CC(O)Cn2c3ccccc3c3ccccc32)C1=O (centres undefined)	100
CCC1CCCCN1CCCNC(=O)c1cc2c(s1)CSC2 (centres undefined)	102
CCOC(=O)c1c(C)n(Cc2ccccc2)c2ccc(OC(C)=O)cc12	100
COc1ccc2c(c1)C(=NN)c1cc(OC)ccc1-2	68*
CC(=O)Nc1nc(C2CC2)cc(-c2ccccc2)c1C#N	85*
Cc1ccc(NC(=O)C(C)SC2=NCCS2)cc1 (centres undefined)	100
Cc1ccc(SCC(=O)N2CCc3ccccc32)cc1	100
CCCOC(=O)CN1C(=O)/C(=C/c2ccccc2)SC1=S	86
CCCC(C(=O)O)N1C(=O)/C(=C/c2ccccc2Cl)SC1=S (centres undefined)	56*
O=C(c1ccccc1)N(Cc1ccc(Cl)cc1)Cc1ccco1	93
CSc1sc2ccccc2[n+]1C	102
Cc1nc(NCc2ccccn2)c2ccccc2n1	51*
CC(C)c1ccc(C2C3CCc4ccccc4C3=NN2CCO)cc1 (centres undefined)	99
COc1ccc(/C=C2\Oc3cc(OCc4cccc(C)c4)ccc3C2=O)cc1	100
CN(C)C=NC(=S)c1ccc(-c2cccs2)s1	78*
CCNc1cc(N)[n+](CC)c2n[nH]c(/N=C/c3cc(Cl)cc(Cl)c3O)c12	69*
O=C(Sc1ccc(Cl)cc1)c1cnn(-c2ccccc2)c1C(F)(F)F	92
CCC1CCCCN1C(=O)C1=CC(c2ccc(OC)cc2)=NS(=O)(=O)N1C (centres undefined)	87
SMILES	VACV E9 pol inh
CN(C1CCCCC1)S(=O)(=O)c1ccc(C(=O)Nc2nccs2)cc1	88
CCN(CC)C(=O)c1ccc(C(C)(C)C)s1	94
Cc1ccc(/C(O)=C/c2nc3ccccc3[nH]c2=O)cc1C	100
COc1cccc(NC(=O)CCCN2C(=O)/C(=C\c3ccco3)SC2=S)c1	100
COc1cc2ccc3c(CCN(C)C)cc(OC)c(OC)c3c2cc1OC	61*
Cc1cc(N(C)Cc2ccccc2)ncn1	103
COc1ccc2cc3[n+](cc2c1OC)CCc1cc2c(cc1-3)OCO2	82*
CCC(=O)N(CCC(c1ccccc1)C1CCOC(C)(C)C1)Cc1ccc(OC)cc1 (centres undefined)	100
CCCCN(Cc1ccco1)C(=O)c1cc2c(=O)oc3ccc(C)cc3c2s1	102
CCN(C(=O)c1cc2c(=O)oc3ccccc3c2s1)c1ccccc1	102
COc1ccc(/C=C/C(=O)OCC(=O)Nc2ccccc2Cl)cc1	114
O=C(O)c1ccc2c(c1)N(Cc1ccc(F)cc1)C(=O)/C(=C\c1ccccc1)S2	57*
COC(=O)c1noc(C)c1C(=O)/C=C/N(C)C	40*
Cc1ccc(/C=C/C(=O)O)o1	91
